A selection: hits, their analogues and other compounds. The true share with any hit is near 10%.
MCF10A rereplic – DNA re-replication induction in MCF 10a cells. MCF 10A DNA re-replication, Hoechst nuclear intensity, 48 h. Potency, µM (series often up to 46.1 µM), for the others: top-dose activity, positive = re-replication, actives largely listed as activators. hit rate 2.9% among 350,000; also: % of control where 0% means no effect; nearly all actives have a fitted effect of over 50% in size
VP16 counter – inhibits Gal4-VP16 luciferase reporter, ROR gamma counter-screen; AID 2546; Drosophila S2 Gal4-VP16 UAS-luciferase, luminescence, 20 h; Potency, µM (top dose mostly 53.6 µM), without a hit: at the top dose activity, negative = inhibition, most hits filed as inhibitors; hit rate 3.5% among 310,000;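 also: Gal4-VP16 expression switched on by copper sulfate through the metallothionein promoter; % is scaled to controls: 0 for no effect and ±100 for the full control effect; nearly all actives have a fitted effect of over 50% in size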
ELG1 repair inh – inhibitors of ELG1-dependent DNA repair in HEK293T cells. HEK293T ELG1-luciferase reporter, luminescence, 16 h; DNA damage induced by 5-fluorouridine. hit rate 2.3% among 330,000. Potency, µM (doses to about 46.1 µM), for inactives: at the highest dose activity change, negative = inhibition, hits mostly inhibitors. AID 504467; also: % is scaled to controls: 0 for no effect and ±100 for the full control effect; nearly all actives have a fitted effect of over 55% in size
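DMSO vehicle served as the neutral condition. Each well held 2,000 cells given 5-fluorouridine plus compound; after 16 hr at 37 °C/5% CO2, ONE-Glo was added and luciferase measured 30 min later.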
SW480 rereplic – induces DNA re-replication in SW480 colon adenocarcinoma cells; SW480 DNA re-replication, Hoechst DNA content imaging, 48 h; Potency, µM (series often up to 46.1 µM), for inactives: top-dose re-replication activation, actives largely listed as activators; AID 624297; hit rate 1.8% among 340,000; also: % of control where 0% means no effect; nearly all actives have a fitted effect of over 55% in size
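Readout is total intensity of Hoechst-stained nuclei, excited at 405 nm and collected at 500-530 nm. Compound treatment lasted 48 hr at 37 C in 5% CO2 before staining.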
RORgamma inh – ROR gamma (mouse) transcription inhibition; hit rate 5.4% among 310,000; P51450; Potency, µM (top dose mostly 53.6 µM), without a hit: top-dose activity change, negative = inhibition, most hits filed as inhibitors; Drosophila S2 Gal4-RORgamma UAS-luciferase reporter, 20 h; also: % is scaled to controls: 0 for no effect and ±100 for the full control effect; nearly all actives have a fitted effect of over 60% in size
Target sequence (P51450 whole entry, looked up, the tested form may be a part): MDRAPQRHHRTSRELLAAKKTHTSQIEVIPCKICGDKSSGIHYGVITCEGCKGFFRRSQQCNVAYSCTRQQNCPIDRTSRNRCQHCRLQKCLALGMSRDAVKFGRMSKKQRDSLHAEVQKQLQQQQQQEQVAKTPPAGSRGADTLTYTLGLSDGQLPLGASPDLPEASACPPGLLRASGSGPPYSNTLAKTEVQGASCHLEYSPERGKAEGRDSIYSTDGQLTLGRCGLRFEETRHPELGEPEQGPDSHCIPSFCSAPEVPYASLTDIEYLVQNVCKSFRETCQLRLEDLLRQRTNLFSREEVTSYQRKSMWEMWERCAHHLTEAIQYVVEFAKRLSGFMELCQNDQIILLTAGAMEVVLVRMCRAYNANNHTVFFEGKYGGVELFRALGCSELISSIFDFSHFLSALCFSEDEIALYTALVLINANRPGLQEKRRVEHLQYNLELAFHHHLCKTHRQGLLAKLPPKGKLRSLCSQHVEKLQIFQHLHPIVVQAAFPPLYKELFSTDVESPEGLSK
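Luminescence from a UAS-regulated Photinus luciferase reporter in stably transfected Drosophila Schneider cells is measured; decreased signal marks ROR gamma inhibition. Fusion expression is induced by 700 uM copper sulfate for 20 hr.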
An asterisk follows results filed as active; ? = inconclusive; / = not tested or not shown; [ ] = another dose, or the depositor's remark. Calls follow the shape of the dose curve; as a rule, active = well fitted curve in the direction sought with a large enough effect; inconclusive = small, poorly fitted or top-dose-only effect, or another doubt; inactive = no such curve, though single readings can be large; an effect the other way counts as inactive or inconclusive. Potency is read from the fitted curve at half-maximal effect.

SMILES	MCF10A rereplic	VP16 counter	ELG1 repair inh	SW480 rereplic	RORgamma inh
C[C@@]1(C(NC(=O)Cc2ccccc2)c2ccc(-c3ccccc3)cc2)C[C@H]1C1CCCCC1 (some centres not stated)	/	0%	/	/	-19%
O=C(N/C(C(=O)N1CCOCC1)=C(\Sc1ncccn1)c1ccccc1)c1ccccc1	1%	-6%	23µM*	-5%	0%
Cc1ccc(C(=O)Cc2ccccc2)o1	1%	/	28%	1µM*	/
Cc1ccc(C2CC2c2n[nH]c(=S)n2-c2cccc(Cl)c2)cc1 (configuration not stated)	23µM*	7.1µM*	-1%	-5%	2.5µM*
CCn1c(CNc2ccc(Cl)cc2)nnc1SCC(=O)OC1CCCCC1	13µM*	-12%	-27%	2%	?
Cc1cc(C)c2nc(NNC(=O)c3cc(=O)c4ccccc4o3)sc2c1	?	?	0%	6%	5µM*
O=C(NNc1ncnc2c1cnn2-c1ccc(F)cc1)c1cccs1	?	-5%	6%	20%	13µM*
CCOC(=O)N/N=C\c1cccc(OC)c1OC/C=C/c1ccccc1	?	-9%	-4%	?	3%
CC(=O)N1N=C(c2ccc([N+](=O)[O-])cc2)CC1c1ccccc1Cl (configuration not stated)	0%	1%	-15%	1%	12%
COc1cc(C(=O)/C=C/c2cccnc2)c([N+](=O)[O-])cc1OC	23µM*	/	?	5%	/
Cc1cccc(N=C2Sc3nc4c(C)c(C)ccc4cc3CN2CCN2CCOCC2)c1	12µM*	-5%	9.2µM*	1%	24%
CCc1c(C)sc(NC(=S)N2CCN(S(C)(=O)=O)CC2)c1C(=O)OC	-2%	-1%	13%	4%	-11%
CCCCNc1ccc(C(=O)O)cc1	1%	-8%	?	-22%	-4%
Cc1ccc(-n2nc(C)c(NC(=O)COC(=O)c3ccccc3NCCO)c2C)cc1	0%	/	?	2%	/
Cn1c2ccccc2c2ccc3c(c21)C(=O)C=CC3=O	6.5µM*	/	/	1%	/
Cc1cccc(-n2c(Cn3nc(C)c([N+](=O)[O-])c3C)n[nH]c2=S)c1	?	-5%	-4%	-4%	11µM*
Cc1cccc(NC(=O)c2cc([N+](=O)[O-])ccc2N2CCCCC2)n1	0%	-7%	?	6%	20%
CCOC(=O)C1CCN(S(=O)(=O)c2ccc(NC(=O)c3ccco3)cc2)CC1	-10%	17%	?	-1%	10%
Cc1ccc(C2N(c3ccccc3)C(=O)N3CCCN23)cc1 (configuration not stated)	3%	-2%	8%	0.52µM*	5%
[O-][n+]1onc2c1CCc1c-2nn(-c2ccccc2Cl)[n+]1[O-]	8%	3.2µM*	?	2%	6.3µM*
O=C1OCCN1c1c(-c2ccccc2)c(-c2cccs2)nc2c(-c3ccccc3)cccc12	-7%	0%	26%	-6%	-21%
COc1ccc2c(COC(=O)c3n[nH]c4ccccc34)cc(=O)oc2c1	?	0%	?	-5%	42%
S=c1[nH]nc(-c2ccco2)n1/N=C/c1ccccn1	/	-2%	-2%	/	-22%
Cc1ccc(CONC(=O)c2cccc(C)c2)cc1	2%	/	?	2%	/
O=C(NNC(=O)c1cccs1)c1ccc(Br)cc1	-26%	-2%	?	16%	0%
SMILES	MCF10A rereplic	VP16 counter	ELG1 repair inh	SW480 rereplic	RORgamma inh
Cc1ccc(C(=O)NCC(=O)OCc2nnc(-c3ccc([N+](=O)[O-])cc3)o2)s1	-5%	/	3%	-11%	/
CC(=O)c1c(C)[nH]c(-c2ccccc2)nc1=S	7%	?	-1%	-16%	3.2µM*
CCN(CC)S(=O)(=O)c1cc(NC(=O)c2cc(-c3ccccn3)nc3ccccc23)ccc1C	?	-13%	8.2µM*	0%	-23%
Cc1cc(C)cc(C(=O)N2CC(=O)Nc3ccccc32)c1	?	11%	28%	0.73µM*	1%
COc1ccc(NC(=S)NNC(=O)CCn2cc([N+](=O)[O-])cn2)cc1	-3%	0%[10 µM]	?	-7%	-43%
Oc1ccc(N=Nc2ccccc2)cc1	-5%	-12%	?	-5%	-2%
Cc1ccc(-n2c(-c3nn(C)cc3Cl)n[nH]c2=S)cc1	7%	-19%	-6%	-1%	?
O=S(=O)(c1ccc(Cl)c(Cl)c1)c1snnc1-c1ccccc1	4.6µM*	?	-4%	1.3µM*	20µM*
Cc1ccc2nc(-c3cc(N)cc(N)c3)oc2c1	8%	?	?	-8%	2.8µM*
CC(C)NC(=O)c1ccc2c(=O)n(C3CCCC3)c(=S)[nH]c2c1	12%	?	-12%	-17%	0.1µM*
Cc1cc(Cn2cnc3c2C[C@@H](C(=O)O)N(C(=O)C(c2ccccc2)c2ccccc2)C3)ccc1N(C)C	/	8%	/	/	38%
Cc1onc(-c2ccccc2)c1C(=O)N/N=C(\N)COc1ccc(Cl)cc1	15%	1.3µM*	3%	12%	1µM*
COC(=O)c1cc2nc(-c3ccc(OC)cc3)cc(C(F)(F)F)n2n1	1%	-11%	-5%	-2%	-9%
Cc1nn(CCc2n[nH]c(=S)n2-c2ccc(F)c(Cl)c2)c(C)c1[N+](=O)[O-]	-3%	?	-6%	-5%	7.1µM*
Cc1ccnn1CC(=O)N/N=C/c1ccc([N+](=O)[O-])s1	12%	-13%	13µM*	?	-1%
O=C(Nc1nc2c(s1)CCCC2)c1ccc(N2C(=O)CCC2=O)cc1	-20%	15%	?	-7%	?
O=C(Nc1ccccc1Br)c1ccccc1-c1ccccc1	13µM*	-3%	-11%	16µM*	-25%
COc1ccc(C2CC(=O)C3=C(C2)NC(C)=C(C(=O)Nc2ccccc2C)C3c2coc3ccc(C)cc3c2=O)cc1OC (configuration not stated)	7%	2%	5.8µM*	11%	42%
CSc1ccc(/C=C/C(=O)c2ccc(NC(=O)Cc3ccccc3)cc2)cc1	?	9%	5%	18µM*	?
Cc1ccc(N2C(=O)CC(N(O)C3CC(=O)N(c4ccc(C)cc4)C3=O)C2=O)cc1 (configuration not stated)	4%	-9%	5%	0%	23%
CCN(CC(=O)Nc1c(C(=O)OC)[nH]c2ccc(Cl)cc12)c1ccc2c(c1)OCO2	?	-2%	23µM*	8%	45%

Screens (PubChem)
